Results as given in PubChem BioAssay.

What follows are compounds tested against Homeobox protein Hox-A13 (Mus musculus) (UniProt Q62424) (assay: inhibitors of HoxA13-DNA binding, primary screen, biochemical, fluorescence polarization, labeled oligonucleotide (AID 1185)). Conditions: 15 min, higher = more signal, called active from +8 up or from −8 down.
Sequence of Homeobox protein Hox-A13 (Mus musculus) (Q62424 whole entry, looked up): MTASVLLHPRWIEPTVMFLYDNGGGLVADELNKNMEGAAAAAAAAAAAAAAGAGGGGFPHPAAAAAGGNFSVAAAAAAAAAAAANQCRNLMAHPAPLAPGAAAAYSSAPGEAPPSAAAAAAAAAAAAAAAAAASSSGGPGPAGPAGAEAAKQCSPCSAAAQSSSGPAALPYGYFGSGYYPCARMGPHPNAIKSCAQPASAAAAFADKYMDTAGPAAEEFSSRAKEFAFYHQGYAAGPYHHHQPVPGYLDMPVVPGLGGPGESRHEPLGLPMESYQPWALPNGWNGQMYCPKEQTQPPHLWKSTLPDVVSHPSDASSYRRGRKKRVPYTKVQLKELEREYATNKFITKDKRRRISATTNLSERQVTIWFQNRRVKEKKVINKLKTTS

z-score, inactive:
C=CCOC(=O)[C@H]1[C@@H]2C(=O)O[C@@H](c3ccccc3)[C@@H](c3ccccc3)N2[C@@H](c2ccc(OCCOC(=O)[C@H]3C[C@H]4C(=O)N[C@@H](Cc5ccccc5)C(=O)N4[C@H]3c3ccc(O)cc3)cc2)[C@]12C(=O)Nc1ccccc12 1.08
CC(C)C[C@@H]1NC(=O)[C@H]2C[C@@H](C(=O)NCCCCCCN(C)C)[C@@H](c3cccc(OCCO)c3)N2C1=O -4
C/C=C\[C@@H](NCc1ccccc1Br)[C@@H](O)Cc1ccccc1 -1.47
C=C(/C(=C/C[C@H](OC(=O)c1ccncc1)c1ccc(OCCO)cc1)c1cnc2ccccc2c1)C(C)C -3.29
O=C(CS)NCCCCCNC(=O)[C@H]1C[C@H]2C(=O)N3CCC[C@H]3C(=O)N2[C@H]1c1cccc(OCCO)c1 -3.04
CCCCCN1CC=CC23O[C@@H]4C=CCOC(=O)[C@@H]4[C@H]2C(=O)N(C(CO)C(C)C)[C@@H]3C1=O (some centres undefined) -4.81
Cc1ccc(S[C@]2(C(=O)NCC(F)(F)F)CC(=O)N(Cc3ccccc3Cl)[C@@H]2c2ccc(CO)cc2I)cc1 -2.61
O=C1O[C@@H](c2ccccc2)[C@@H](c2ccccc2)N2[C@@H](c3ccc(OCCO)cc3)[C@]3(C(=O)Nc4ccccc43)[C@@H](C(=O)N3CCN(c4ncccn4)CC3)[C@H]12 1.84
CC(C)=C1C(=O)C(c2ccccc2)=C2CN3C(=O)N(CCc4ccccc4)C(=O)[C@]3(Cc3ccc(F)cc3)[C@H]21 -2.1
